Here are results for 7 compounds from PubChem BioAssay (EPA / NIEHS).

Activity calls are given as the source filed them. The calls were made as follows: active = hit-call score of the fitted dose curve at least 0.9, where 1 is the maximum; inactive = score below 0.9.

Assay [1] in a line: APR_HepG2_CellCycleArrest_24hr: Apredica 24-hour HepG2 Assay for Cell Cycle Arrest (AID 2282905).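 Also: cell cycle arrest scored as ratio of 2N to 4N nuclear DNA content.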 The conditions noted are these: imaging, actives raise or lower the signal. In outline:
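Cell cycle arrest is scored from nuclear DNA content measured by high-content imaging of Hoechst 33342-stained HepG2 cells following 24-hour treatment at ten concentrations up to 200 uM, with DMSO as baseline.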

Assay [2] can be described thus: APR_HepG2_NuclearSize_24hr: Apredica 24-hour HepG2 Assay for Nuclear Size (AID 2282907). To be noted: high-content imaging, actives raise or lower the signal. The method in brief: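 Compounds in DMSO (final 0.5%) were added to human HepG2 hepatoma cells at ten concentrations up to 200 uM for 24 hr. Fixed nuclei were stained with Hoechst 33342, and nuclear diameter was quantified from automated images.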

A short description of assay [3]: APR_HepG2_CellLoss_24hr: Apredica 24-hour HepG2 Assay for Cell Loss (AID 2282908).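 As to AC50: fit in both directions so a hit may be cell loss or gain.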 The conditions noted are these: high-content imaging. In outline: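 Cell number is quantified by fluorescence imaging of Hoechst 33342-stained nuclei following dosing at 0.39–200 uM in 0.5% DMSO. Curves are fitted in both directions from the DMSO baseline.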
Assay [4] can be described thus: APR_HepG2_MicrotubuleCSK_24hr: Apredica 24-hour HepG2 Assay for Microtubule CSK Stabilty (AID 2282909). The conditions noted are these: HepG2 microtubule cytoskeleton imaging, actives raise or lower the signal. In outline: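 Steps: dose HepG2 for 24 h (0.39–200 uM, 0.5% DMSO); fix 30 min in 3.7% formaldehyde at room temperature; permeabilize; stain alpha-tubulin 60 min; image microtubule cytoskeleton at 20x. Signal change fitted in both directions relative to DMSO.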

Assay [5] can be described thus: APR_HepG2_MitoticArrest_24hr: Apredica 24-hour HepG2 Assay for Mitotic Arrest (AID 2282910). The conditions noted are these: high-content imaging, actives raise or lower the signal. The method in brief: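 HepG2 human liver cells were exposed to compounds at 0.39–200 uM (10 concentrations, duplicate) in 0.5% v/v DMSO for 24 hr, then fixed and immunostained for phospho-histone H3 with Hoechst 33342. Mitotic arrest came from HCS fluorescent imaging, fitted bidirectionally against DMSO.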

The nature of assay [6]: APR_HepG2_MitoMembPot_24hr: Apredica 24-hour HepG2 Assay for Mitochondrial Membrane Potential (AID 2282911). To be noted: imaging, actives raise or lower the signal. The method in brief:
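Human hepatoma HepG2 cultures received ten compound concentrations up to 200 uM for 24 hr. Membrane-potential dye signal, captured by automated fluorescence microscopy, was scored for gain or loss against DMSO controls.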

The nature of assay [7]: APR_HepG2_MitoMass_24hr: Apredica 24-hour HepG2 Assay for Mitochondrial Mass (AID 2282912). The conditions noted are these: high-content imaging, actives raise or lower the signal. In outline: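 The liver line HepG2 was dosed in duplicate across a 0.39–200 uM series, with final DMSO held at 0.5% v/v, and harvested at 24 hr. High-content imaging measured mitochondrial dye staining.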

Assay [8] is described as follows: APR_HepG2_p53Act_24hr: Apredica 24-hour HepG2 Assay for p53 Activation (AID 2282913).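 Also: p53 protein immunofluorescence averaged per cell in HepG2 with Hoechst nuclei.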 The conditions noted are these: high-content imaging, actives raise or lower the signal. In outline:
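Automated fluorescence imaging quantifies p53 immunostaining in HepG2 cells after a 24 hr exposure (0.39–200 uM, duplicate, 0.5% DMSO). Nuclei are located by Hoechst 33342 staining.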

Assay [9] is described as follows: APR_HepG2_CellCycleArrest_72hr: Apredica 72-hour HepG2 Assay for Cell Cycle Arrest (AID 2282914). To be noted: high-content imaging, actives raise or lower the signal. The method in brief: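 Cell cycle arrest in HepG2 was scored from nuclear DNA content after 72 hr compound treatment (0.39–200 uM). Activity, either gain or loss, was fitted against the DMSO baseline.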

Assay [10] can be described thus: APR_HepG2_CellLoss_72hr: Apredica 72-hour HepG2 Assay for Cell Loss (AID 2282915). The conditions noted are these: high-content imaging. The method in brief: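 HepG2 cells were exposed for 72 hr to compounds at 0.39–200 uM (ten concentrations, duplicate) in 0.5% v/v final DMSO. Nuclei were stained with Hoechst 33342 after 3.7% formaldehyde fixation, imaged at 20x, and counted; fits bidirectional versus DMSO.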

Assay [11] in a line: APR_HepG2_P-H2AX_72hr: Apredica 72-hour HepG2 Assay for H2AX Phosphorylation (AID 2282916).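 Also: phospho-histone H2A.x immunostain intensity per cell marking DNA damage.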 The conditions noted are these: imaging, actives raise or lower the signal. In outline: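 Following 72 hr treatment with 0.39–200 uM compound, HepG2 cells were formaldehyde-fixed, permeabilized and stained for phospho-H2A.x; signal was measured by high-content imaging and fitted bidirectionally against DMSO controls.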

Assay [12] in a line: APR_HepG2_MitoMembPot_72hr: Apredica 72-hour HepG2 Assay for Mitochondrial Membrane Potential (AID 2282917). To be noted: imaging, actives raise or lower the signal. The method in brief: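 HepG2 cells exposed 72 h to compounds at 0.39–200 uM (0.5% v/v DMSO, duplicates); MitoTracker Red CMXRos 250 nM loaded 30 min before 3.7% formaldehyde fixation, imaged by HCS fluorescence. Bidirectional fit versus DMSO.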

The nature of assay [13]: APR_HepG2_MitoticArrest_72hr: Apredica 72-hour HepG2 Assay for Mitotic Arrest (AID 2282918). The conditions noted are these: high-content imaging, actives raise or lower the signal. The method in brief:
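Mitotic arrest in HepG2 is scored from phospho-histone H3 staining after 72 hr dosing across 0.39–200 uM, with DMSO at 0.5% v/v. Nuclei are identified by Hoechst 33342 and fluorescence intensity is quantified per cell.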

Assay [14] can be described thus: APR_HepG2_MicrotubuleCSK_72hr: Apredica 72-hour HepG2 Assay for Microtubule CSK Stabilty (AID 2282919). The conditions noted are these: HepG2 microtubule cytoskeleton, high-content imaging, actives raise or lower the signal. The method in brief:
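HepG2 human liver cells were dosed for 72 h at ten concentrations from 0.39 to 200 uM in duplicate (0.5% v/v DMSO final). Fixed, permeabilized cells were immunostained for alpha-tubulin (Cy5) with a Hoechst counterstain and imaged at 20x.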

A short description of assay [15]: APR_HepG2_P-H2AX_24hr: Apredica 24-hour HepG2 Assay for H2AX Phosphorylation (AID 2282920). The conditions noted are these: high-content imaging, actives raise or lower the signal. The method in brief: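 Signal comes from a FITC-labeled secondary detecting phospho-histone H2A.x in fixed HepG2 cells, quantified by automated imaging at 20x. Dosing ran 24 hr across 0.39–200 uM with 0.5% v/v DMSO.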

Assay [16] is described as follows: APR_HepG2_StressKinase_72hr: Apredica 72-hour HepG2 Assay for Stress Kinase (AID 2282921). To be noted: HepG2 stress kinase (phospho-c-Jun) imaging, actives raise or lower the signal. In outline:
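Fluorescence intensity of Cy3-tagged anti-phospho-c-Jun antibody, quantified per cell from Hoechst-defined nuclei across six images per well, served as the read-out following 72 h exposure (0.39–200 uM, 0.5% v/v DMSO).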

Assay [17] can be described thus: APR_HepG2_StressKinase_24hr: Apredica 24-hour HepG2 Assay for Stress Kinase (AID 2282922). The conditions noted are these: HepG2 stress kinase (phospho-c-Jun) imaging, actives raise or lower the signal. In outline: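 HepG2 cells exposed 24 hr to compound at 0.39–200 uM (10 concentrations, duplicate), 0.5% v/v DMSO final. Fixed in 3.7% formaldehyde, permeabilized with Triton X-100, immunolabeled for phospho-c-Jun with Hoechst 33342; HCS fluorescence imaging, bidirectional fit versus DMSO.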

Assay [18] in a line: APR_HepG2_p53Act_72hr: Apredica 72-hour HepG2 Assay for p53 Activation (AID 2282923).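 Also: average cellular p53 protein immunofluorescence intensity in HepG2 cells.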 The conditions noted are these: high-content imaging, actives raise or lower the signal. The method in brief:
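HepG2 monolayers receive test compounds in duplicate at ten concentrations (0.39 through 200 uM) for 72 hr. They are then formaldehyde-fixed, antibody-labelled for p53, Hoechst-stained and imaged, with activity fitted bidirectionally versus DMSO.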

Assay [19] can be described thus: APR_HepG2_MitoMass_72hr: Apredica 72-hour HepG2 Assay for Mitochondrial Mass (AID 2282924).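 Also: MitoTracker Red CMXRos stain intensity per cell imaged as mitochondrial mass.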 To be noted: high-content imaging, actives raise or lower the signal. The method in brief:
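HepG2 cells were exposed for 72 hr to compounds at 0.39–200 uM (ten concentrations, duplicate, 0.5% v/v DMSO final). Live cells were stained with 250 nM MitoTracker Red CMXRos for 30 min, then fixed in 3.7% formaldehyde and imaged by HCS fluorescence.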

A short description of assay [20]: APR_HepG2_NuclearSize_72hr: Apredica 72-hour HepG2 Assay for Nuclear Size (AID 2282925). To be noted: high-content imaging, actives raise or lower the signal. The method in brief: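 HepG2 cells were exposed to compounds at ten concentrations from 0.39 to 200 uM (duplicate, 0.5% DMSO final) for 72 hr. After fixation in 3.7% formaldehyde, nuclei were stained with Hoechst 33342 (2 ug/mL) and imaged at 20x.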

Regarding `NC(=O)NO`, the outcome in assay [1], in assay [2], in assay [3], in [4], in assay [5] and in assay [6] was inactive. Further, the compound was called inactive in assay [7], in assay [8], in assay [9], in assay [10], in assay [11] and in assay [12]. For the same compound, the compound was called inactive in [13], in assay [14], in assay [15], in assay [16], in assay [17] and in assay [18]. Also, the call in assay [19] was inactive.

`COC(=O)c1ccccc1O`: the result in assay [1], in assay [2], in assay [3], in [4], in assay [5] and in assay [6] was inactive. Also, the compound was classed as inactive in assay [7], in assay [8], in assay [9], in assay [10], in assay [11] and in assay [14]. Also, the result in [15], in assay [16], in [17], in [18], in assay [19] and in [20] was inactive.

As to `COCCOc1cc2cc(C(=O)NC3CCN(C(C)C)CC3)n(CC(=O)Nc3ccc(Cl)cn3)c2cn1`, the result in assay [1], in assay [2], in [4], in assay [6], in assay [8] and in assay [9] was inactive. Moreover, the result in assay [11], in assay [16], in assay [17], in assay [18] and in [19] was inactive. Also, the AC50 in assay [3] is 74 µM (active); in assay [5], 89.4 µM (active); in assay [7] it was 93.1 µM (active); in assay [10], 93.1 µM (active); in assay [14] it was 83.7 µM (active); in assay [15] it was 94.3 µM (active).

Regarding `COc1ccc2sc(C(=O)Nc3nnn[nH]3)c(OC(C)C)c2c1`, the outcome in [1], in assay [2], in assay [3], in [4], in assay [5] and in [6] was inactive. Further, the result in assay [7], in [8], in assay [9], in assay [11], in assay [12] and in [13] was inactive. The compound was called inactive in [14], in [15], in [16], in assay [17], in assay [18] and in [19]. In addition, the concentration at half-maximal activity (AC50) in [10] is 39.9 µM (active).

For the compound `Cn1cnc([N+](=O)[O-])c1Sc1ncnc2nc[nH]c12`, the compound was called inactive in [1], in [2], in assay [3], in [4], in assay [5] and in assay [6]. Also, the compound was classed as inactive in [7], in [8], in [9], in assay [11], in [14] and in assay [15]. The outcome in assay [16], in assay [17], in assay [18], in assay [19] and in [20] was inactive. The AC50 in assay [10] was 44.8 µM (active).

For `CCCCC(CC)COC(=O)c1ccc(C(=O)OCC(CC)CCCC)cc1` (stereo not drawn), the call in assay [1], in assay [2], in assay [3], in [4], in [5] and in assay [6] was inactive. Also, the call in assay [7], in [8], in assay [10], in [12], in [14] and in [15] was inactive. Besides, the compound was classed as inactive in [16], in assay [17], in assay [18], in assay [19] and in assay [20]. The concentration at half-maximal activity (AC50) in assay [9] is 32.4 µM (active); in [11], 31.5 µM (active).

On to `CCCCCCCCCCCCc1ccccc1`, for which the compound was classed as inactive in [1], in [2], in [3], in assay [4], in assay [5] and in assay [6]. The call in assay [7], in [8], in [9], in [11], in assay [12] and in assay [13] was inactive. Moreover, the compound was called inactive in assay [14], in [15], in assay [16], in [17], in assay [18] and in [19].
